Assay results published in PubChem BioAssay (NCI).
Compounds without any hit were thinned out: in the full panel of roughly 83,000, 20% have a hit.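 Each cell line was grown in a 96-well plate and treated with one concentration of compound for 48 hours. Values below 10 were considered active.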 Activity calls are given as the source filed them.

test system: A549/ATCC NSCLC; test: NCI-60 one-dose screen, 48 h (100 = growth as untreated, 0 = no growth, -100 = all killed); settings: 10 µM unless noted

Row | SMILES | growth
1 | C/C(=N\N=C1/C(=O)Nc2ccc(Cl)cc21)c1ccc2c(c1)Nc1ccccc1S2 | -6.39% (active)
2 | CCCSc1nc(NCCc2c[nH]c3ccccc23)c(C#N)c(-c2ccc(F)cc2)n1 | 58.6% (inactive)
3 | COc1cc(C2CC(c3cc(OC)c(OC)c(OC)c3)=NN2C(C)=O)ccc1OCc1ccccc1 (centres undefined) | 31.8% (inactive)
4 | Cc1cc2c(cc1Cl)C(=O)/C(=C/c1ccccc1)O2 | -59.7% (active)
5 | COc1ccc2[nH]cc(-c3nc(N)nnc3-c3cn(C)c4ncccc34)c2c1 | 51.2% (inactive)
6 | Cc1ccc(C(=O)CSc2nc3ccc(F)cc3c(=O)n2-c2ccc(Cl)cc2)cc1 | 60.9% (inactive)
7 | CCCCSc1nc(NCCc2c[nH]c3ccccc23)c(C#N)c(-c2ccccc2)n1 | 39.1% (inactive)
8 | Cn1cc(-c2nc(N)nnc2-c2c[nH]c3ccc(Br)cc23)c2cccnc21 | 56.7% (inactive)
9 | CN(C)CCOc1ccc(C(=O)C2[C@H](c3ccc(Cl)cc3)[C@@H](c3ccccc3)NC23C(=O)Nc2ccc(Br)cc23)cc1 (some centres undefined) | 4.59% (active)
10 | CN1CCN(/C(=N\c2sc(-c3ccccc3)nc2-c2ccccc2)c2ccccc2)CC1 | 76.9% (inactive)
11 | CCCSc1nc(NCCc2c[nH]c3ccccc23)c(C#N)c(-c2ccccc2)n1 | 73.5% (inactive)
12 | CCN(CC)c1ccnc(CNCCSC(c2ccccc2)(c2ccccc2)c2ccc(OC)cc2)c1 | 2.36% (active)
13 | COc1cc2oc(-c3cccc(C(=O)Nc4cccc([N+](=O)[O-])c4)c3)cc(=O)c2c(OC)c1OC | 23% (inactive)
14 | O=C(COc1ccc(NC(=O)Nc2ccc(Cl)c(Cl)c2)cc1)N=Nc1c(O)[nH]c2ccc([N+](=O)[O-])cc12 | 62.4% (inactive)
15 | COc1cc(-c2nc3cc(Cl)c(Cl)cc3[nH]2)ccc1OCc1nnc(-c2cccs2)o1 | 11.7% (inactive)
16 | CCCCCCCCc1ccc(C(=O)Nc2ccc(C)cc2C(=O)O)cc1C | 85.8% (inactive)
17 | CCOP(=O)(OCCCl)c1nc(-c2ccc(C)cc2)oc1NCc1ccccc1 (centres undefined) | 66.5% (inactive)

Row | SMILES | growth
18 | NS(=O)(=O)c1ccc(N=Nc2c(O)n(CC(=O)Nc3ccccc3)c3ccccc23)cc1 | 0.913% (active)
19 | CC1(C)CC[C@]2(C(=O)Nc3ccccc3)CC[C@]3(C)C(=CCC4[C@@]5(C)C[C@@H](O)[C@H](O)[C@@](C)(CO)C5CC[C@]43C)C2C1 (some centres undefined) | 39.2% (inactive)
20 | COc1ccccc1C(=O)NN1C(=O)/C(=C/C2=Cc3ccccc3OC2)SC1=S | 103% (inactive)
21 | COc1ccc(NC(=O)[C@H](CO)NC(=O)OC(C)(C)C)cc1C(=O)Nc1cccc(C2CC(=O)c3c(cc(OC)c(OC)c3OC)O2)c1 (some centres undefined) | 68.8% (inactive)
22 | COc1ccc(C2(SCCNCc3cc(N(C)C)ccn3)c3ccccc3C=Cc3ccccc32)cc1 | 21.3% (inactive)
23 | COc1ccc2[nH]c(O)c(N=NC(=O)COc3ccc(NC(=O)Nc4ccccc4)cc3)c2c1 | 47.5% (inactive)
24 | COc1cc(/C=C/C(=O)c2ccc(C)cc2)ccc1Oc1nc(Nc2ccc(F)cc2)nc(N(C)C)n1 | 60% (inactive)
25 | CCN(CC)CCOc1ccc(Nc2ncc3cc(-c4ccc(O)c(C#N)c4)c(=O)n(C)c3n2)cc1 | 94.8% (inactive)
26 | CC(/C=C1\SC(=S)N(CCCC(=O)NC(CC(C)C)C(=O)O)C1=O)=C\c1ccccc1 (centres undefined) | 89.8% (inactive)
27 | COc1cc2c(c(OC)c1OC)C(=O)CC(c1cccc(NC(=O)c3cc(N)ccc3Cl)c1)O2 (centres undefined) | 71.5% (inactive)
28 | CC(=O)OC[C@@]1(C)C2CC[C@]3(C)C(CC=C4C5CC(C)(C)CC[C@]5(C(=O)Nc5cccc(C)c5)CC[C@]43C)[C@@]2(C)C[C@@H](OC(C)=O)[C@@H]1OC(C)=O (some centres undefined) | 40.7% (inactive)
29 | CCCCc1c(Nn2cnnn2)no[n+]1[O-] | 66.4% (inactive)
30 | CC(C)Sc1nc(NCCc2c[nH]c3ccccc23)c(C#N)c(-c2ccc(F)cc2)n1 | 51.4% (inactive)
31 | C=C1CCC2C3(C)COC(c4ccc(F)cc4)OC3CCC2(C)C1CC(O)C1=CCOC1=O (centres undefined) | 59.6% (inactive)
32 | NS(=O)(=O)c1ccc(N=Nc2c(O)n(CC(=O)Nc3ccccc3Cl)c3ccccc23)cc1 | 18.5% (inactive)
33 | Cc1ccccc1[C@H]1C(C(=O)c2ccc(Cl)cc2)C2(N[C@@H]1c1ccccc1)C(=O)Nc1ccc(Cl)cc12 (some centres undefined) | -29.2% (active)
34 | CCCCCCCCc1ccc(S(=O)(=O)Nc2ccc(CC)cc2C(=O)O)cc1 | 91.9% (inactive)
